A selection: hits, their analogues and other compounds. The true share with any hit is near 6.7%.
SW480 rereplic = DNA re-replication induction in SW480 cells; SW480 DNA re-replication, Hoechst DNA content imaging, 48 h; Potency, µM (doses to about 46.1 µM), hits mostly activators; 340,000 tested, 1.8% active; further: nearly all actives have a fitted effect of over 55% in size
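Cells (250 per well) received 23 nL compound or DMSO by pin tool and were kept 48 hr at 37 C, 5% CO2. Nuclei were then stained with Hoechst for 40 min and scanned for DNA content.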
KB-V1 cytotox = KB-V1 MDR subline cytotoxicity; KB-V1 MDR cells viability, CellTiter-Glo, 72 h; Potency, µM (titrated, usually from 46.1 µM), actives largely listed as cytotoxic; 400,000 tested, 3.4% active; further: nearly all actives have a fitted effect of over 60% in size
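In this primary screen, KB-V1 cells overexpressing P-gp are incubated with library compounds (lowest to highest concentration) for 72 h at 37 degrees C before a luminescent ATP viability read.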
PINK1 expr mod = changes PINK1 expression | PINK1 immunofluorescence, high-content cytometry, 24 h | Potency, µM (highest dose often 76.6 µM), most hits filed as activators | 410,000 tested, 0.2% active; active means well fitted activation curve with a large enough effect; inconclusive means small, poorly fitted or top-dose-only effect; cell line not stated here; further: nearly all actives have a fitted effect of over 65% in size
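A stable cell line was treated with compounds at 5 concentrations for 24 hours, with CCCP as control. PINK1 levels and mitochondrial localization were measured by immunofluorescence with mitochondrial, cell and nuclear markers after fixation, read by laser-scanning cytometry.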
MCF10A rereplic = inducers of DNA re-replication in MCF 10A breast cells | MCF 10A DNA re-replication, Hoechst nuclear intensity, 48 h | Potency, µM (series often up to 46.1 µM), usual class: activators | 350,000 tested, 2.9% active | AID 624296; further: nearly all actives have a fitted effect of over 50% in size
KB-3-1 cytotox = kills parental KB-3-1 adenocarcinoma cells; KB-3-1 viability, CellTiter-Glo ATP luminescence, 72 h; Potency, µM (series often up to 46.1 µM), most hits filed as cytotoxic; 400,000 tested, 1.4% active; further: nearly all actives have a fitted effect of over 60% in size
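72 h, 37 °C compound treatment of KB-3-1 parental cells; CellTiter-Glo added, 10 min, luminescence read. Data corrected against DMSO-only plates and normalized before curve fitting.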
Numbers stand for hits; i = inactive; ? = inconclusive; nt = no result shown; ! = not confirmed by another sample. Unless noted, the call rests on the fitted dose curve; in most records, active means well fitted curve in the direction sought with a large enough effect; inconclusive means small, poorly fitted or top-dose-only effect, or another doubt; inactive means no such curve, though single readings can be large; an effect the other way counts as inactive or inconclusive.

SMILES	SW480 rereplic	KB-V1 cytotox	PINK1 expr mod	MCF10A rereplic	KB-3-1 cytotox
C=CCNc1nc2c(c(=O)n(C)c(=O)n2C)n1CCCCCC	i	1.5µM	i	i	1.5µM
CSCCC1NC2(C(=O)Nc3c2ccc(Cl)c3C)[C@@H]2C(=O)N(C3CCCC3)C(=O)[C@H]12 (some centres undefined)	?	4.11µM	i	i	?
O=C(C(=Cc1ccc(F)cc1)C(=O)c1ccccc1)c1ccccc1	nt	21µM	i	nt	18µM
CCOC(=O)c1ccc(NC(=O)CSc2ccc3ccccc3n2)cc1	nt	i	i	nt	i
CCCC(=O)N1CCN(c2nc3ccc(Br)cc3s2)CC1	i	i	i	?	?
COC(=O)c1sc(N2C(=O)c3oc4cc(C)c(C)cc4c(=O)c3C2c2ccccc2F)nc1C (centres undefined)	nt	i	i	nt	i
CCNC(=S)N1CCN(c2ccccn2)CC1	i	i	i	i	i
CCSc1nc2n(n1)C(c1cccc(F)c1)C1=C(CCCC1=O)N2 (centres undefined)	i	13µM	i	i	i
Cc1ccc(CNCC(O)(c2ccccc2)c2ccc(Cl)cc2)cc1 (centres undefined)	?	?	i	i	i
O=C(N/N=C/c1ccc(Cl)cc1)c1ccc2c(c1)OCO2	?	i	i	i	i
O=c1oc(-c2cccs2)nc2sc3c(c12)CCCC3	?	i	i	18.4µM	i
COc1ccc2c(c1)CCc1c(C(=O)Nc3c(C)nn(Cc4ccc(Cl)c(Cl)c4)c3C)noc1-2	nt	nt	i	nt	nt
C=C(CC)C(=O)c1ccc(OCC(=O)O)c(Cl)c1Cl	?	i	i	19µM!	i
COc1ccccc1C(=O)OCC(=O)NC12CC3CC(CC(C3)C1)C2	i	i	i	i	i
CCCCn1c(NC(=S)Nc2ccccc2)nc2ccccc21	16µM	?	i	?	?
CCOC(=O)[C@]12CCCC=C1N(Cc1ccc(Cl)cc1Cl)C(=O)[C@H](CC(=O)NCc1ccc(OC)c(OC)c1)C2	nt	18µM	i	nt	?
CCOC(=O)N1CCN(c2c(NCc3ccc(F)cc3)c(=O)c2=O)CC1	3.3µM	i	i	?	5.2µM
O=C(C#Cc1ccccc1)c1ccc([N+](=O)[O-])cc1	13µM	?	i	?	23µM
COc1ccc(N(C)S(=O)(=O)c2cccc(C(=O)N3CCN(c4cccc(C)c4C)CC3)c2)cc1	i	i	i	i	16µM
Cc1ccc(NC2=C/C(=N/S(=O)(=O)c3cccs3)c3ccccc3C2=O)cc1	?	?	i	8.2µM	2.3µM
CCOC(=O)c1cnc(Nc2nc3ccccc3o2)nc1CSC(=S)N(CC)CC	?	?	i	?	1.3µM
COc1ccc(C(C(=O)NC2CCCC2)n2c(-c3cccs3)nc3ccccc32)cc1 (centres undefined)	nt	?	nt	nt	i
COc1ccc(-c2nnc(SCc3nnc(-c4cccs4)o3)n2CC2CCCO2)cc1 (centres undefined)	i	4.61µM	i	i	i
Cc1sc2ncn(CC(=O)Nc3ccc(C(F)(F)F)cc3)c(=O)c2c1S(=O)(=O)N1CCN(C)CC1	nt	?	i	nt	i
Cc1ccc(N(C)S(=O)(=O)c2cccc(C(=O)OCC(=O)N3CCCC(C)C3)c2)cc1 (centres undefined)	i	20.6µM	i	i	i
SMILES	SW480 rereplic	KB-V1 cytotox	PINK1 expr mod	MCF10A rereplic	KB-3-1 cytotox
Cc1nnc2n(c1=O)C(CS(=O)(=O)c1ccccc1)CS2 (centres undefined)	i	i	i	i	i
C=CCn1c(SCCC)nc2ccccc2c1=O	nt	?	i	nt	?
CCC1(C)CC2(CCCN(CCC(=O)c3ccccc3)C2)CCO1 (centres undefined)	i	i	i	20.6µM	i
COc1ccc(-n2c(=O)c3c(c4cc(OC)ccc4n3C)n(C)c2=O)cc1	nt	i	i	nt	i
COc1cc(O)ccc1C(=O)CCc1ccc(O)cc1	i	i	i	i	i
CC(O)CNc1ncnc2cc(-c3ccc(F)cc3)sc12 (centres undefined)	?	?	i	13µM	i
O=C(CCNS(=O)(=O)c1cccs1)N1CCN(c2cccc(Cl)c2)CC1	i	?	i	i	i
COc1ccc(Nc2ccnc(Nc3ccc(OC)cc3)n2)cc1	?	16µM	i	23µM	?
O=C(Nc1cccc2cccnc12)c1cccc([N+](=O)[O-])c1	i	i	i	i	i
CCC(=O)N1N=C(c2ccc(NS(=O)(=O)c3ccccc3)cc2)CC1c1ccco1 (centres undefined)	i	i	i	i	?
Cc1ccc(C)c(NC(=O)c2cc(=O)c3ccccc3o2)c1	i	14.6µM	i	?	i
Cn1cc(-c2cc3n(n2)CCC(=O)N3CCCC(=O)NCc2ccccc2Cl)c2ccccc21	nt	i	i	nt	i

Assay outcomes deposited in PubChem by National Center for Advancing Translational Sciences (NCATS).
